Apoferritin bind = qHTS Assay for Identification of Novel General Anesthetics | Ferritin light chain (Equus caballus), P02791 | apoferritin/1-aminoanthracene competitive binding, fluorescence | Potency, µM (highest dose often 77.5 µM), for inactives: at the top dose activity change, negative = displacement, hits mostly inhibitors | actives 0.074% (n = 350,000); further: potency means the concentration at half of the fitted maximal effect; on the % scale 0 is the no-effect control and ±100 the full control effect; nearly all actives have a fitted effect of over 20% in size
Target sequence (P02791 2-175 limits assumed): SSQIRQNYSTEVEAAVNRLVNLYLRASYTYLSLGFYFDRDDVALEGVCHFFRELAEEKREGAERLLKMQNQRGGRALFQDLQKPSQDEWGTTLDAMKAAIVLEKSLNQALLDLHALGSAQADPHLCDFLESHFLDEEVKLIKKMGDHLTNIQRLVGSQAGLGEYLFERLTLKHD
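In PBS, apoferritin at 10 uM is loaded with 1-AMA from a 50% saturated solution. After 10 min of compound exposure at ambient temperature, reduced 535 nm fluorescence indicates probe displacement.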
TRPV1 agonist = HTS Assay for Compounds that Act as Agonists of the Vanilloid Receptor 1. Transient receptor potential cation channel subfamily V member 1 (Homo sapiens), Q8NER1. TRPV1-expressing cells, Fluo-8 calcium influx, agonist mode. activation, % at 8.33 µM. actives 0.19% (n = 320,000); in the data active means activation above about 80%; inconclusive means between about 30% and that limit; further: 0% is about no effect
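TRPV1-expressing cells were cultured overnight at 35.5C and loaded with Fluo-8 calcium dye for 40 to 90 min at room temperature. After a 10 s baseline, compound was added and calcium influx was read kinetically for 3 min (ex 480/em 520 nm).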
CBFb RUNX1 block = qHTS Assay for Compounds Blocking the Interaction Between CBF-beta and RUNX1 for the Treatment of Acute Myeloid Leukemia; Runt-related transcription factor 1 (Homo sapiens) + Core-binding factor subunit beta …; AlphaScreen CBFb-His/RUNX1-biotin binding, biochemical; Potency, µM (titrated, usually from 59.8 µM), inactives show at the highest dose activity, negative = inhibition, most hits filed as inhibitors; 230,000 tested, under 10 active; further: % of control where 0% means no effect
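Proteins preincubated together for 20 min at RT before compound addition; 15 min later, nickel and streptavidin beads were added and left 90 min prior to AlphaScreen measurement.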
AT treatment = qHTS Assay for Identifying a Potential Treatment of Ataxia-Telangiectasia; F2112 A-T fibroblasts, KAP-1 phosphorylation AlphaLISA; neocarzinostatin DNA damage 30 min before lysis; Potency, µM (doses to about 57.5 µM), inactives show top-dose activation, usual class: activators; actives 0.19% (n = 320,000); AID 485349, 2010; further: potency means the concentration at half of the fitted maximal effect; % of control where 0% means no effect; nearly all actives have a fitted effect of over 45% in size
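hTERT-immortalized A-T patient fibroblasts (F2112), 500 cells/well in OPTI-MEM, 1% FBS, got compounds for 60 min, then NCS for 30 min at 37C. Lysates were then assayed for phospho-KAP-1 by AlphaLISA (anti-pKAP1 donor, anti-KAP1 acceptor beads), 6 hr at 25C.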
TRPV1 PAM = HTS Assay for Compounds that Act as Potentiators of the Vanilloid Receptor 1 | Transient receptor potential cation channel subfamily V member 1 (Homo sapiens), Q8NER1 | TRPV1-expressing cells, Fluo-8 calcium influx, capsaicin EC20 potentiation | potentiation, % at 8.33 µM | actives 0.02% (n = 320,000); in the data active means potentiation above about 80%; inconclusive means between about 30% and that limit; further: 0% is about no effect
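Cells expressing TRPV1 were dye-loaded with Fluo-8 and read kinetically: 10 s baseline, 3 min after compound (agonist portion), then 2 min after EC20 capsaicin (allosteric enhancer portion). Calcium-bound dye fluorescence at 480/520 nm.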
Active calls of the source: *; i = inactive; ? = inconclusive; . = no result shown; [ ] = dose if it differs, or a comment. This is a sample that favours compounds with a hit; in the whole collection about 0.39% have one here. Unless noted, the call rests on the fitted dose curve; in most records, active means well fitted curve in the direction sought with a large enough effect; inconclusive means small, poorly fitted or top-dose-only effect, or another doubt; inactive means no such curve, though single readings can be large; an effect the other way counts as inactive or inconclusive.

SMILES	Apoferritin bind	TRPV1 agonist	CBFb RUNX1 block	AT treatment	TRPV1 PAM
COC(=O)C1=C(C(=O)OC)[C@@H]2N(C)c3ccccc3[C@@]23C[C@@H](CO)N(C(=O)c2cc(C)oc2C)C3=N1	.	.	-2%[13.1 µM]	.	.
COc1cccc(CN2C(=O)c3cccc(N)c3C2=O)c1	i	12	-1%	25µM*	1
O=C(Nc1nc(-c2ccccc2)cs1)c1ccc(Br)o1	-12%	88*	-2%	-3%	-10
Cc1nn(C)c(C)c1N1C(=O)c2cccc3c(Br)ccc(c23)C1=O	8%	0	9%	.	?
CC(C)c1ccc(NC(=O)C(c2ccccc2)N2CC(=O)Nc3ccccc32)cc1 (stereo not drawn)	-9%	20	1%[2.36 µM]	35µM*	-27
Cc1ccc(C(=O)Nc2ccc(S(=O)(=O)N3CCCC3)cc2)cc1	-6%	85*	.	-7%	-40
C=C(C(=O)c1ccccc1)C(C)C(=C)C(=O)c1ccccc1	?	11	4%	28µM*	-8
N#Cc1ccc(NC(=S)NC(=O)CCc2ccc(S(=O)(=O)N3CCOCC3)cc2)cc1	-3%	2	20%	-1%	-1
COc1ccc(OC)c(C2=Nn3c(nnc3-c3cccc(OC)c3OC)SC2)c1	-20%	.	-2%	.	.
O=S(=O)(Nc1cc(O)cc2cccnc12)c1ccc(Br)s1	-23%	.	?	.	.
O=C(NCCc1ccc(Cl)cc1)c1cc2ccccn2n1	-17%	87*	10%	0%	-29
COc1ccc(C2=Nn3c(nnc3-c3ccc(OC)c(OC)c3)SC2)cc1	-14%	.	11%	.	.
Cc1nc(N2N=C(c3ccc(Cl)cc3)CC2c2ccco2)sc1C(=O)N(C)C (stereo not drawn)	57%	1	?	32µM*	21
O=c1oc2c(CN3CCCCC3)c(O)ccc2cc1-c1nc2ccccc2[nH]1	i	85*	8%	33%	-33
Cc1cccc(C2=NN(c3ccc(Br)cc3)[C@@H](C(=O)N3CCOC3=O)[C@@H]2c2ccc(F)cc2)c1	522%	3	?	18µM*	1
CCOC(=O)/C=C/CCC/C=C/C(=O)c1ccccc1	.	.	-2%	.	.
O=C(Nc1ccc(Cl)cc1)Nc1cccc2nsnc12	49%	87*	?	-3%	-10
Clc1ccc(Sc2cc(Cl)c(Cl)cc2Cl)cc1	-2%	.	8%	.	.
CCOC(=O)c1c(NC(=O)COC(=O)c2cnc(C)cn2)sc(C(=O)N(C)C)c1C	.	-2	.	2%	3
O=C(N/N=C/C=C/c1ccccc1)c1ccccn1	-6%	97*	-20%	-2%	-3
CC(C)CCNC(=O)C1CCN(Cc2cccc(OCc3ccccc3)c2)CC1	?	92*	.	4%	27
COc1cccc(-c2nnc3n2N=C(c2c(OC)cccc2OC)CS3)c1OC	-19%	.	6%	.	.
O=C(O)COc1cccc2c1CCC=C2CCO/N=C(\c1ccccc1)c1cccnc1	-2%	.	-1%	.	.
CC[C@H](C)[C@H](NC(=O)[C@H](CCC(=O)O)NC(=O)CNC(=O)[C@@H](NC(=O)[C@@H]1CCCN1C(=O)[C@@H](NC(=O)[C@@H]1CCCN1C(=O)[C@@H]1CCCN1C(=O)[C@H](CC(N)=O)NC(=O)[C@H](CC(N)=O)NC(=O)[C@@H](NC(=O)[C@H](CCSC)NC(=O)[C@H](Cc1c[nH]c2ccccc12)NC(=O)CNC(=O)[C@@H](NC(=O)[C@H](CCC(N)=O)NC(=O)[C@@H](N)CCC(=O)O)[C@@H](C)CC)[C@@H](C)O)[C@@H](C)CC)C(C)C)C(=O)O	-6%	.	5%	.	.
N#CC(=C(/N)Sc1ccccc1N)/C(C#N)=C(/N)Sc1ccccc1N	.	.	-13%[21.7 µM]	.	.
SMILES	Apoferritin bind	TRPV1 agonist	CBFb RUNX1 block	AT treatment	TRPV1 PAM
CC1CCCCN1C(=O)Nc1cccc(Cl)c1 (stereo not drawn)	22µM*	-3	1%	0%	-6
CC(=O)c1ccc(OCc2cc(C(=O)N(C)C3CCOC3)no2)cc1 (stereo not drawn)	-1%	-4	.	0%	?
CSCC[C@H](NC(=O)[C@H](CC(C)C)N(C)C(=O)[C@@H]1CCCN1C(=O)[C@H](Cc1ccccc1)NC(=O)[C@H](Cc1ccccc1)NC(=O)CCC(C)N)C(=O)O (stereo partly drawn)	-13%	.	20%	.	.
Cc1cc2c(c(=O)o1)[C@@H](O)[C@H]1O[C@@H]1C2=O	-5%[15.3 µM]	.	2%[13.1 µM]	.	.
CSCC[C@H](N)C(=O)N[C@@H](CCC(=O)O)C(=O)N[C@H](C(=O)NCC(=O)N[C@@H](Cc1c[nH]c2ccccc12)C(=O)N[C@@H](Cc1ccc(O)cc1)C(=O)N[C@@H](CCCNC(=N)N)C(=O)N[C@@H](CO)C(=O)N1CCC[C@H]1C(=O)N[C@@H](Cc1ccccc1)C(=O)N[C@@H](CO)C(=O)N[C@@H](CCCNC(=N)N)C(=O)N[C@H](C(=O)N[C@H](C(=O)N[C@@H](Cc1cnc[nH]1)C(=O)N[C@@H](CC(C)C)C(=O)N[C@@H](Cc1ccc(O)cc1)C(=O)N[C@@H](CCCNC(=N)N)C(=O)N[C@@H](CC(N)=O)C(=O)NCC(=O)N[C@@H](CCCCN)C(=O)O)C(C)C)C(C)C)C(C)C	-3%	.	2%	.	.
O=C(CSCc1ccc(F)cc1)NCc1ccc(F)cc1	?	?	2%	3%	1
O=C(CN1CCOCC1)Nc1nc(-c2ccccc2)cs1	-8%	85*	.	-4%	-13
COc1cc2nc(C)sc2cc1SC	-11%	1	7%	40µM*	-9
C=CCn1c2ccccc2c(=O)c2cc(C#CC3(O)CCCCC3)ccc21	54%	8	.	25µM*	9
CCN1C(=O)c2cccc3c(N)ccc(c23)C1=O	257%	198*	.	40µM*	6
CCCCNc1c(-c2ccc(OC)c(SC3CCCCC3)c2)nc2cnccn12	.	?	.	22µM*	-14
O=C(Cc1ccccc1)Nc1nc(-c2cccs2)cs1	-6%	94*	4%	-4%	-7
C=CCC1NCCc2c(Br)cccc21 (stereo not drawn)	-8%	-2	-7%	5%	1
Cc1cc(C)n(-c2ccc(S(=O)(=O)N3CCOCC3)cc2[N+](=O)[O-])n1	-4%	6	-2%	40µM*	-16
COc1cc(CCNC(C)=O)c(C(=O)/C=C/c2cccc(OC)c2OC)cc1OC	.	.	5%	.	.
O=C(CN1C(=O)C2CCCCC2C1=O)OCn1nnc2ccccc2c1=O (stereo not drawn)	-16%	-4	-1%	-1%	-6
O=C(Nc1ccc(F)cc1)c1cc2ccccc2o1	-5%	98*	.	-2%	-9
COc1ccc(CC(=O)N2CCN(c3cccc(Cl)c3)CC2)cc1OC	-16%	98*	.	7%	-16
CC[C@@]1([C@@H]2O[C@@H]([C@H]3O[C@@](O)(CO)[C@H](C)C[C@@H]3C)C[C@@H]2C)CC[C@@H]([C@]2(C)CCC3(C[C@H](O)[C@@H](C)[C@@H]([C@@H](C)[C@@H](OC)[C@H](C)C(=O)O)O3)O2)O1 (stereo partly drawn)	-5%	.	1%	.	.
